Plk1 PBD FP: blocks phosphopeptide binding to human Plk1 polo box domain. Plk1 PBD phosphopeptide binding, fluorescence polarization. inhibition, %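 (tested at about 20 µM)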. AID 693. 97,000 compounds, 0.13% hits. P53350; in the data active means inhibition above about 34%, passing the limit was not always enough
CYP2C19 inh: inhibitors of human CYP2C19 | P33261 | CYP2C19 Supersomes, luciferin-H EGE luminescence, 30 min | inhibition, % at 5 µM | 96,000 compounds, 21% hits;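 active means CYP2C19 inhibition above a set limit at 5 µM in the primary screen, cut at about 50% in these data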
CYP2C9 act: increases human cytochrome P450 2C9 activity; recombinant CYP2C9, luciferin-H conversion, luminescence; stronger effect = higher value; factor 1 = untreated enzyme, 0 = blocked; P11712; 96,000 compounds, 1.4% hits; AID 1024; activation factor at 5 µM;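 active means activation factor of 2 or more for CYP2C9 at a 5 µM dose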
PLK1 kinase inh: blocks human PLK1 kinase activity. P53350. recombinant PLK1 kinase, TR-FRET peptide phosphorylation. inhibition, % at 10 µM. 97,000 compounds, 0.53% hits. AID 619;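 active means inhibition of 50% or more in the single-concentration screen; inactive means inhibition below 50%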
CYP2C9 inh: blocks human cytochrome P450 2C9; inhibition, % at 5 µM; CYP2C9 Supersomes, luciferin-H conversion, luminescence; 96,000 compounds, 20% hits;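 active means blocking of liver enzyme CYP2C9 beyond about 50% at 5 µM, limit read from the data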
CYP2C19 act: cytochrome P450 2C19 (human) activation | P33261 | 96,000 tested, under 10 active | recombinant CYP2C19, luciferin-H EGE luminescence; stronger effect = higher value; 0 = fully inhibited enzyme, 1 = untreated enzyme | AID 1025 | activation factor at 5 µM;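 active means activation factor of at least 2 at 5 µM in the primary screen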
Numbers stand for hits; i = inactive; nt = no result shown. In the library only some 28% were active in any assay of this set; here they are far more common.

SMILES	Plk1 PBD FP	CYP2C19 inh	CYP2C9 act	PLK1 kinase inh	CYP2C9 inh	CYP2C19 act
O=C(CN(CCO)c1ccccc1)NC12CC3CC(CC(C3)C1)C2	i	i	i	i	i	i
Nc1c(C(=O)NCc2ccco2)c2nc3ccccc3nc2n1CCc1ccccc1F	i	i	i	i	52	i
NC(=O)C1CCN(c2ncnc3c(-c4ccccc4)nsc23)CC1	i	i	i	i	i	i
COCCN(C(=O)C(C)C)c1nnc(-c2cccc(C)c2)s1	i	i	i	i	60.8	i
CCCN(CCO)Cc1cccc(Oc2ccccc2)c1	i	i	i	i	i	i
C=C(C)c1cccc(C(C)(C)NC(=O)NCCCn2ccnc2)c1	nt	98	i	nt	96	i
Cc1cc(C)c2c(N)c(-c3nc4ccccc4[nH]3)sc2n1	i	52	i	i	57	i
CN(C)CC1CCCCC1C1(O)c2ccccc2CSc2sccc21 (centres undefined)	i	nt	nt	i	nt	nt
CCN(CC)S(=O)(=O)c1cccc(-c2nnc(SCc3nc4ccccc4s3)o2)c1	i	93	i	i	i	i
CC(=O)N(CC1CCCO1)c1nnc(-c2cnccn2)s1 (centres undefined)	i	i	i	i	i	i
COc1ccc(-n2nc3c(c2NC(=O)c2c(F)cccc2Cl)CS(=O)C3)cc1 (centres undefined)	i	i	i	i	i	i
Cc1ccc(S(=O)(=O)N2CCCCC2C(=O)N2CCN(Cc3ccccc3)CC2)cc1 (centres undefined)	i	85	2.9	i	i	i
CCOc1cc(NS(=O)(=O)c2ccc(Cl)cc2)c(OCC)cc1NC(=O)CC(C)C	i	i	i	i	i	i
O=C(O)C1CCCCC1C(=O)Nc1nc(-c2cccs2)cs1 (centres undefined)	i	i	i	i	i	i
O=C(Cc1cn2ccsc2n1)Nc1nc2c(s1)CN(Cc1ccccc1)CC2	nt	i	i	nt	i	i
C/C(Cl)=C/Cn1c(NCCCn2ccnc2)nc2c1c(=O)[nH]c(=O)n2C	i	52.5	i	i	89.6	i
N#CCC(=O)N/N=C/c1ccc(OS(=O)(=O)c2ccccc2)cc1	i	i	i	i	i	i
CCCC(=O)Nc1cccc(NC(=O)c2ccc3c(c2)OCO3)c1	i	i	i	i	52.4	i
Cc1ccc(C)c(Cn2nnc3c(=O)[nH]c(C4CCCN(C(=O)C5CCCCC5)C4)nc32)c1 (centres undefined)	i	72.9	i	i	88.6	i
CN1C(=O)C(O)(CC(=O)c2ccccc2O)c2cc(Br)ccc21 (centres undefined)	nt	96.6	i	nt	92.4	i
CCNc1nc(Oc2ccc(C(=O)OCC)cc2)nc(SC)n1	i	i	i	i	i	i
CCOC(=O)c1c(C)oc2c1c(C(c1ccncc1)N1CCOCC1)c(O)c1ccccc12 (centres undefined)	i	98	i	i	97	i
Cc1cc(NCCCN2CCOCC2)n2nc(C)c(-c3ccccc3)c2n1	i	i	i	i	71.3	i
O=C(NCc1ccncc1)c1ccc(Cl)c(S(=O)(=O)N2CCOCC2)c1	i	68	i	i	82	i
O=C(Nc1nnc(COc2ccc(Cl)cc2)s1)c1cccs1	i	i	i	i	55	i
SMILES	Plk1 PBD FP	CYP2C19 inh	CYP2C9 act	PLK1 kinase inh	CYP2C9 inh	CYP2C19 act
O=C1C2CCCN2C(c2ccc(F)cc2)N1c1ccc(Cl)cc1 (centres undefined)	i	i	i	i	i	i
CC(=O)c1ccc2c3c(ccc(O)c13)CC2	i	i	2.4	i	i	i
Cc1ccc(C(C(=O)NC2CCCC2)N(C(=O)Cc2cccs2)c2ccc(C)c(C)c2)o1 (centres undefined)	i	i	i	i	i	i
Cc1ccc(NC(=O)CCC(=O)OCCCC(F)(F)C(F)(F)F)cc1	i	i	i	i	i	i
O=C(O)CCS(=O)(=O)Cc1ccccc1Cl	i	i	i	i	i	i
COc1ccc(OC)c(C2CC(=O)C(C)C(c3cc(OC)ccc3OC)N2)c1 (centres undefined)	i	i	i	i	76	i
CC(C)CN(CC(C)C)C(=O)CS(=O)(=O)Cc1ccccc1	i	62.3	i	i	i	i
COC(=O)c1c(CSc2cccc(C)c2)noc1C(=O)NCc1ccco1	i	82	i	i	78	i
O=C(COc1ccc(F)cc1Br)NCc1ccccn1	i	59	i	i	i	i
Cc1cc(C)nc(N2CCCC(C(=O)NCC(c3ccccc3)c3ccccc3)C2)n1 (centres undefined)	i	nt	nt	i	nt	nt
N#CC1(Cc2ccccc2)c2ccccc2C=CN1C(=O)c1ccccc1 (centres undefined)	i	93	i	i	72	i

Assay outcomes from PubChem.
